# Sampled rows, rich in hits. Any-hit rate of the full collection: about 19%.
# HT1080 IDH1KD tx: HT-1080 IDH1 knockdown cell toxicity (counter line) | 360,000 compounds, 2% hits | Potency, µM (titrated, usually from 46.1 µM), for the others: top-dose activity, negative = toxicity, most hits filed as cytotoxic | HT-1080 IDH1 knockdown viability, ATP luminescence, 48 h | AID 686971;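 note: potency is the fitted concentration of half-maximal effect; 0% = DMSO wells and -100% = cell-free medium wells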
#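 Luminescent ATP read-out (CellTiter-Glo, 10 min at room temperature) after 48 h compound exposure at 37 °C gave viability of IDH1-knockdown HT-1080 cells. Activity was normalised to DMSO and cell-free wells, then fitted as concentration-response curves.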
# DT40 TDP1 no CPT: qHTS for Inhibitors of human tyrosyl-DNA phosphodiesterase 1 (TDP1): qHTS in cells in absence of CPT. DT40 Tdp1-/- hTDP1 cells, no CPT, ATP luminescence, 48 h. Potency, µM (series often up to 46.2 µM), without a hit: top-dose activity change, negative = growth inhibition, actives largely listed as inhibitors. 420,000 compounds, 15% hits. AID 686978, 2013; note: potency is the fitted concentration of half-maximal effect; nearly all actives have a fitted effect of over 55% in size
#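 Stably hTDP1-transfected Tdp1-null chicken DT40 cells were treated with library compounds minus camptothecin and grown for at least 48 hr at 37 °C, after which cellular ATP was quantified by luminescence.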
# IL1B secr inh: inhibitors of inflammasome signaling (IL-1 beta secretion); activity change, % at 57.5 µM; THP-1 LPS/ATP IL-1B secretion, AlphaLISA, 16 h; hits give low values; 360,000 compounds, 4.7% hits; in the data active = activity change below about -50%; inconclusive = mostly about -30% to -49%
#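 Secreted IL-1B measured by AlphaLISA bead assay after 16 h compound exposure of THP-1 cells; compounds (final up to 57.5 uM) added 1 h before LPS (250 ng/mL) and ATP (1.25 mM) stimulation; lower signal means less secretion.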
# DT40 TDP1 CPT: growth inhibition of DT40 Tdp1-/-;hTDP1 cells with camptothecin (screen for TDP1 inhibitors); chicken DT40 Tdp1-/-;hTDP1 cells + 20 nM CPT, ATP luminescence, 48 h; Potency, µM (series often up to 46.2 µM), for inactives: at the highest dose activity change, negative = growth inhibition, actives largely listed as inhibitors; 420,000 compounds, 12% hits; AID 686979; note: potency is the fitted concentration of half-maximal effect; nearly all actives have a fitted effect of over 55% in size
#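 Chicken DT40 Tdp1-/- cells stably complemented with human TDP1 were seeded at 400 cells/well in medium containing 20 nM camptothecin, exposed to pin-transferred compounds, and grown at 37 °C for at least 48 hr. Viability was read as ATP luminescence.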
# HT1080NT lethal: kills 2HG-producing HT-1080-NT fibrosarcoma cells; Potency, µM (titrated, usually from 46.1 µM), inactives show at the highest dose activity, negative = less viability, hits mostly cytotoxic; 360,000 compounds, 1.6% hits; HT-1080-NT fibrosarcoma viability, CellTiter-Glo ATP luminescence, 48 h;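 note: NT is the 2HG producing partner of a matched IDH1 knockdown line; potency is the fitted concentration of half-maximal effect; 0% = DMSO-treated cells and -100% = media-only wells without cells; nearly all actives have a fitted effect of over 55% in size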
#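 A 48-hour cytotoxicity screen used HT-1080-NT cells plated 2 hours before compound delivery. ATP-based CellTiter-Glo luminescence measured viability, normalized to DMSO and no-cell controls.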
# Starred values were filed as active, the others as inactive; ? = inconclusive; / = no result shown; [ ] = another dose, or the depositor's remark. Unless noted, calls come from the whole dose curve; as a rule, active = well fitted curve in the direction sought with a large enough effect; inconclusive = small, poorly fitted or top-dose-only effect, or another doubt; inactive = no such curve, though single readings can be large; an effect the other way counts as inactive or inconclusive. Unless noted, % is set by controls: 0 for no effect and ±100 for the full control effect.
SMILES,HT1080 IDH1KD tx,DT40 TDP1 no CPT,IL1B secr inh,DT40 TDP1 CPT,HT1080NT lethal
CN(Cc1ccccc1)C(=O)[C@@H]1CCCN1C(=O)[C@@H]1CCCN1C(=O)c1cccs1,9.8%,-2.1%,43.2,-2.3%,11.1%
COC(=O)CSc1nc2c(cnn2-c2ccc(Cl)cc2)c(=O)[nH]1,19.6%,4.1%,13.9,2.6%,7.1%
Cn1c(N)c(C(=O)COC(=O)c2ccc3c(c2)OCCO3)c(=O)n(C)c1=O,4.3%,-9.2%,0.0,9.9%,14.4%
COCC(=O)N1CCC2(CC1)CN(c1ccc(-c3ccccc3)cc1)C2,/,5.8µM*,/,8.2µM*,/
CCn1c(=O)n(CC)c2cc(N3CCCC3)c(NC(=O)Nc3cc(C)cc(C)c3)cc21,/,18.4µM*,/,20.6µM*,/
CCC(C)N(C(=O)CSc1nc(C)c(C)c(C)c1C#N)C1CCS(=O)(=O)C1 (stereo unspecified),-17.1%,20.6µM*,-4.8,-6.2%,-11.1%
COc1ccc2c(C)c(CCC(=O)NCc3ccc(Cl)cc3)c(=O)oc2c1C,/,?,/,-22.1%,/
COc1ccc(OC)c(CCNC(=O)C(C)n2c(C)c3cnn(-c4ccccc4)c(=O)c3c2C)c1 (stereo unspecified),/,?,/,20.6µM*,/
COc1ccc(C2C3=C(CC(C)(C)CC3=O)Oc3ncn(CC(C)C)c(=N)c32)cc1 (stereo unspecified),-11.8%,?,-59.9*,?,-4.6%
COc1ccc2c(c1)c(CC(=O)Nc1cccc(S(N)(=O)=O)c1)c(C)n2C(=O)c1ccc(Cl)cc1,?,?,-15.0,?,?
Cc1[nH]c2ccccc2c1CC#N,21.5%,-11.4%,18.4,?,-5.0%
CC1=C(C(=O)OC(C)C)C(c2ccccc2Cl)CC(=O)N1 (stereo unspecified),-16.4%,11.6µM*,2.0,20.6µM*,-3.1%
COc1ccc2c(C(=O)NCc3ccc4c(c3)OCO4)c(-c3ccc(S(C)(=O)=O)cc3)sc2c1,7.3%,16.4µM*,48.9,23.1µM*,7.6%
CCCCOCCCN1CC(=O)N2[C@@H](Cc3c([nH]c4ccccc34)C2(C)C)C1=O,2.7%,18.4µM*,-17.0,?,-7.7%
Cc1ccc(O)c(CNc2cnc3ccccc3c2)c1,?,?,-88.1*,-20.3%,-13.8%
O=S(=O)(c1ccccc1)N1CCC2(CCN(c3cccc(-c4ccccc4)c3)CC2)CC1,/,-17.6%,/,-7.6%,/
COc1cccc(CNC(=O)c2c(OC)cc(=O)n3c2CCN(C(=O)c2ccc(C)nc2)CC3)c1,/,6.2%,/,8.2%,/
O=C(Nc1ccccc1)c1cccnc1NCCc1ccccc1,4.8%,16.4µM*,-8.4,?,-1.9%
CCc1cccc(NC(=O)Nc2ccc3c(c2)N(C)C(=O)c2ccccc2S3)c1,/,23.1µM*,/,?,/
O=C(CN1C(=O)/C(=C2\SC(=S)N(C3CCS(=O)(=O)C3)C2=O)c2ccccc21)Nc1ccc(F)cc1 (stereo unspecified),3.1%,?,/,6.51µM*,-2.2%
CCc1ccc(C2=Nn3c(nnc3-c3cccs3)SC2)cc1,?,20.6µM*,-6.2,?,-22.5%
C#CCOCCOCCOCCNc1nc(N2CCN(C(=O)Cn3cc(CCO)nn3)CC2)nc(N2CCN(C(=O)[C@H](C)n3cc(CCCN=C(N)N)nn3)CC2)n1,8.5%,2.3%,12.8,0.0%,3.1%
COC(=O)Cn1c(C)c(/C=C/c2cc[n+](C)cc2)c2ccccc21,1.3%,16.4µM*,30.6,?,4.0%
COc1ccc(N(C(=O)Cn2nnc(-c3ccc(C)o3)n2)C(C(=O)NC2CCCC2)c2ccncc2)cc1 (stereo unspecified),-0.3%,?,-9.3,-29.6%,-2.4%
COc1ccc(CCN(C)C(=O)CNC(=O)c2ccc3c(c2)OCO3)cc1OC,-10.9%,-3.3%,-11.1,-8.8%,1.7%
SMILES,HT1080 IDH1KD tx,DT40 TDP1 no CPT,IL1B secr inh,DT40 TDP1 CPT,HT1080NT lethal
CCN(CC)c1nc(C#N)cc(-c2ccc(OC)cc2)n1,?,10.3µM*,-9.0,8.2µM*,?
COc1cc(OC)cc(C(=O)NCCc2csc(-c3cccc(C)c3)n2)c1,/,16.4µM*,/,14.6µM*,/
CCOc1ccccc1C(=O)N1CCc2cc(OC)c(OC)cc2C1COc1ccc2c(C)cc(=O)oc2c1 (stereo unspecified),/,9.2µM*,/,?,/
Cc1ccc(CC(=O)Nc2ccc(Cl)cn2)cc1,9.3%,-18.4%,-5.8,9.0%,12.0%
CN(C)c1ccc(/C=C2\C(=O)Nc3ccccc32)cc1,/,16.4µM*,/,16.4µM*,/
Cc1cc(NC(=O)CSc2nc3c(cnn3-c3cccc(Cl)c3)c(=O)[nH]2)no1,-7.0%,0.3%,32.0,3.0%,1.6%
CC(C)N(Cc1nc(-c2ccccc2)no1)C(=O)c1ccc(Cl)cc1,-12.9%,18.4µM*,-16.9,18.4µM*,-12.8%
CCOCCOC(=O)c1[nH]c2c(c1C)C(=O)CC(c1ccccc1)C2 (stereo unspecified),0.259µM*,0.92µM*,65.3,1.46µM*,0.146µM*
CC(=O)N1CCCc2cc(S(=O)(=O)N(C)CC(=O)Nc3ccc(Cl)cc3C)ccc21,/,23.1µM*,/,23.1µM*,/
CC1(C)CCC(=NNC(N)=S)CC1,-2.7%,29.1µM*,13.1,?,-2.3%
CNc1ncnc(Sc2nc(N)nc3nc[nH]c23)c1[N+](=O)[O-],1.3µM*,4.61µM*,-58.8*,2.06µM*,2.91µM*
CCOC(=O)c1ccc(-c2ccc3c(=O)c4ccccc4n(C)c3c2)cc1F,18.4%,?,44.8,14.6µM*,7.5%
CCCCNC(=O)c1nc(C2CCN(S(=O)(=O)c3c(F)cccc3F)CC2)oc1-c1ccccc1,-5.0%,18.4µM*,23.0,9.2µM*,-8.0%
CC(=O)Nc1ccc(C2CC(c3ccc(Cl)cc3)=NN2c2ccccc2)cc1 (stereo unspecified),-28.9%,?,-19.0,-29.5%,?
C/C=C(/C)C(=O)Nc1cccc(C2=NOC3(C2)C[C@H](C(N)=O)N(C(=O)COc2ccc(Cl)cc2)C3)c1 (stereo partly specified),15.7%,?,-19.4,?,5.7%
O=C1NC(=O)/C(=C\c2ccc(OCc3cccc([N+](=O)[O-])c3)cc2)N1,-1.1%,?,1.2,3.7%,0.3%
COc1ccc(C(CNC(=O)c2ccc(S(=O)(=O)N3CCCC3)cc2)N(C)C)cc1OC (stereo unspecified),7.2%,1.8%,39.5,?,0.4%
CN(Cc1ccccc1)Cc1ccccc1,/,-13.8%,/,19.3%,/
N#CCC(=O)Nc1ccc(C(=O)OCC(=O)Nc2ccc3ccccc3c2)cc1,5.1%,8.3%,13.0,-4.1%,1.7%

# High-throughput results deposited in PubChem BioAssay by National Center for Advancing Translational Sciences (NCATS).
